Screens from PubChem.
TRHR agonist-1 – TRH receptor (human) agonism; P34981; TRHR cells, calcium flux fluo-8, FDSS agonist mode; activation, % at 2 µM; actives 0.18% (n = 360,000); AID 493084; in the data active = activation above about 30%; also: 0% is about no effect
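In this calcium-flux screen, cells bearing human TRHR are dye-loaded with fluo-8, baselined for 10 cycles, then exposed to library compounds; positive kinetic calcium responses during the agonist phase mark hits, with TRH as control.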
D1 antag – human D1 dopamine receptor antagonism; activity change, negative = inhibition, % at 10 µM; HEK293 TREx D1 cells, calcium flux, dopamine EC80; active compounds read low; actives 3.2% (n = 360,000); in the data active = activity change below about -30%; also: % is scaled to controls: 0 for no effect and ±100 for the full control effect
Target sequence (P21728 whole entry, looked up): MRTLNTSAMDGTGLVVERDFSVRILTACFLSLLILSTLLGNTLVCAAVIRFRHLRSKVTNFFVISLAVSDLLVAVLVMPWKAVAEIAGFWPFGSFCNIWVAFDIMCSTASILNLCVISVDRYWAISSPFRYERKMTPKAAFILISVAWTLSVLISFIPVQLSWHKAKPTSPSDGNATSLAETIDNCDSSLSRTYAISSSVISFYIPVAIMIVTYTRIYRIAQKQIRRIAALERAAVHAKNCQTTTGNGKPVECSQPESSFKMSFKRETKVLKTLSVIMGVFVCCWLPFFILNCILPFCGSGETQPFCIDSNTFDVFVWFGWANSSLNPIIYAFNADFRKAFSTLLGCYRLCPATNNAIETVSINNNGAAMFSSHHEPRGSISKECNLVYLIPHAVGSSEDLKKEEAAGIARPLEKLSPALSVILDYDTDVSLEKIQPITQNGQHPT
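Tetracycline-induced HEK293 T-REx cells with force-coupled D1 receptor were loaded with a no-wash calcium dye. Compound was added after a 10 s baseline and read kinetically for 180 s; EC80 dopamine was then added and calcium flux followed another 180 s.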
TRHR enhancer-1 – TRH receptor (human) allosteric enhancement. TRHR cells, fluo-8 calcium fluorescence, EC20 TRH enhancement. enhancement, % at 2 µM. actives 0.66% (n = 360,000). AID 493056; in the data active = enhancement above about 30%; also: 0% is about no effect
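TRHR-expressing cells loaded with fluo-8 calcium dye were read kinetically (ex 480/em 530) during compound addition, then stimulated with an EC20 of TRH (10 nM final). Enhancement of the Gq-mediated intracellular calcium response was scored.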
D1 potentiator – human D1 dopamine receptor positive modulation | HEK293 TREx D1 cells, calcium flux, dopamine EC20 potentiation | potentiation, % at 10 µM | actives 0.036% (n = 360,000); in the data active = potentiation above about 30%; also: 0% is about no effect
D1 ag – agonists of human D1 dopamine receptor; P21728; HEK293 T-REx D1 cells, calcium flux, agonist mode; activation, % at 2 µM; actives 1% (n = 360,000); AID 504660; in the data active = activation above about 30%; also: 0% is about no effect
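Agonism was scored from calcium flux recorded over 180 s (1 read/s) after pintool compound addition, following a 10-cycle baseline. Cells were inducible force-coupled HEK293 TREx D1, plated overnight at 30 C and loaded with no-wash calcium dye.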
TRHR enhancer-2 – human TRH receptor allosteric enhancement confirmation; TRH receptor cell assay, enhancer confirmation qHTS; activity change, negative = inhibition, % at 46.1 µM; AID 493076; shares compounds with TRHR enhancer-1; 970 tested, under 10 active;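 also: compound effect scored on response to added TRH at EC20 of 10 nM; 0% is about no effect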
TRHR agonist-2 – confirmation of human TRH receptor agonists; actives 8% (n = 970); Potency, µM (titrated, usually from 46.1 µM), for the others: at the highest dose activation, most hits filed as activators; AID 493078; TRHR-expressing cells, agonist activation read-out; shares compounds with TRHR enhancer-1; also: potency is read from the fitted curve at half-maximal effect; 0% is about no effect; nearly all actives have a fitted effect of over 75% in size
An asterisk follows results filed as active; ? = inconclusive; / = no result shown. An excerpt weighted towards active compounds, which were near 4.6% of everything screened. Unless noted, calls follow the shape of the dose curve; as a rule, active = well fitted curve in the direction sought with a large enough effect; inconclusive = small, poorly fitted or top-dose-only effect, or another doubt; inactive = no such curve, though single readings can be large; an effect the other way counts as inactive or inconclusive.

SMILES	TRHR agonist-1	D1 antag	TRHR enhancer-1	D1 potentiator	D1 ag	TRHR enhancer-2	TRHR agonist-2
COc1ccccc1-c1nnc(SCC(=O)NC2CCCCC2)n1C	0	-9	-1	-13	2	/	/
O=C(CCCCn1c(=O)c2ccccc2n(Cc2ccc(Cl)cc2)c1=O)NCc1ccccc1Cl	1	1	-13	1	4	/	/
CC1(C)CC(=O)C(C=Nc2ccc(C(=O)c3ccccc3)cc2N=CC2=C(O)CC(C)(C)CC2=O)=C(O)C1	27	-14	-3	0	86*	-4	2%
CCCC(=O)NC(C)c1nc2ccccc2n1CC (stereo unspecified)	0	0	45*	-8	2	-6	0%
O=S(=O)(c1ccc(-c2cc(C(F)(F)F)on2)s1)N1CCN(c2cccc(Cl)c2)CC1	0	-5	8	-4	3	/	/
COc1ccc(OCC(=O)Nc2ccc(S(=O)(=O)N3CCOCC3)cc2)cc1	0	-18	2	0	3	/	/
O=C1c2ccccc2C(O)N1c1ccccc1 (stereo unspecified)	31*	3	-3	-1	2	4	0%
COCCNC(=O)c1cc2c(=O)n3cccc(C)c3nc2n1C	0	1	41*	4	2	?	-1%
COc1ccc(NC(=S)NC(=O)Cc2ccccc2)c(OC)c1	2	11	2	3	16	/	/
O=C(O)CN1C(=O)/C(=C\c2cccc(OCc3ccccc3)c2)SC1=S	0	-2	-1	-11	2	/	/
CCNc1nc(NCC)n2c(SCC(=O)Nc3ccc(C)c(C)c3)nnc2n1	0	3	45*	3	7	14	4%
Cc1ccc(C(=O)CCNc2cccc(Br)c2)o1	-1	-13	66*	-5	1	-10	2%
Cc1cc(=O)[nH]c(SCC(=O)N2CCc3ccccc3C2)n1	28	-2	-1	5	3	?	-1%
CCOC(=O)N1CCN(C(=O)CS(=O)(=O)Cc2nc(-c3ccccc3C)oc2C)CC1	-1	-9	-1	0	2	/	/
CSc1ccc(CCNC(=O)Cn2ncn3c(cc4ccccc43)c2=O)cc1	0	6	-1	-6	2	/	/
COc1ccc(CNC(=O)c2cc(C3CC3)nc3c2cnn3C(C)C)cc1	-1	-5	43*	-3	1	-12	?
COc1ccc2nc(N=Nc3ccc(N(C)C)cc3)sc2c1	-1	-10	86*	-2	8	3	-1%
COC(=O)Cn1c2nc3ccccc3nc2c2cccc(C)c21	0	17	2	-9	0	/	/
COc1ccc(Nc2c3c(nc4ccc(NC(=O)/C=C/c5cccc(OC)c5OC)cc24)CCCC3)cc1OC	0	2	3	0	2	/	/
O=C1/C(=C/c2cccc(O)c2)SC(=S)N1CC1CCCO1 (stereo unspecified)	1	-24	1	-14	2	/	/
CCC(Sc1nc2ncccc2[nH]1)C(=O)NCCc1ccccc1 (stereo unspecified)	60*	11	2	-1	3	-13	2%
CCOc1ccccc1-c1c2cc(O)c(=O)cc-2oc2cc(O)c(O)cc12	31*	12	1	-3	53*	-15	0.73µM*
Cc1oc2cc3oc(=O)c(CC(=O)N[C@@H](C)C(=O)NC(Cc4ccc(Cl)cc4)C(=O)O)c(C)c3cc2c1C (stereo partly specified)	0	12	44*	6	1	14	3%
CN(C)c1ccc(/C=C/c2ccncc2)cc1	19	4	1	-3	14	/	/
O=C(/C=C/c1ccccc1)NCCSCc1ccc(Cl)cc1	0	-1	-4	-8	7	/	/
SMILES	TRHR agonist-1	D1 antag	TRHR enhancer-1	D1 potentiator	D1 ag	TRHR enhancer-2	TRHR agonist-2
O=C(NCc1ccc2c(c1)OCO2)c1cccc(S(=O)(=O)N2CCCCC2)c1	44*	-16	-17	-4	2	-9	2%
Cc1ccc(C)c(N2CCN(C(c3ccc(F)cc3)c3nnc(-c4ccccc4)o3)CC2)c1 (stereo unspecified)	0	-17	-2	-1	-1	/	/
O=C(Nc1cccc(S(=O)(=O)N2CCCC2)c1)c1cccc(S(=O)(=O)N2CCOCC2)c1	29	-1	-5	-2	1	4	2%
O=C(CCCn1c(=S)[nH]c2cc3c(cc2c1=O)OCO3)NCc1ccccc1Cl	-2	6	46*	1	1	-4	0%
COc1ccc(-c2cc(C(F)(F)F)n3nc(C(=O)N4CCCCC4)cc3n2)cc1	0	-11	-5	-3	0	/	/
COc1ccccc1CNCC(O)(c1ccc(Cl)cc1)c1ccc(Cl)cc1	1	23	2	1	6	/	/
O=[N+]([O-])c1cccnc1SCc1ccccc1	-1	-2	2	-5	2	/	/
Oc1oc(-c2cccc3ccccc23)nc1/C=N/c1nccs1	34*	2	12	-3	44*	-6	?
COc1ccc(S(=O)(=O)N2CCN(Cc3cc(OC)c(O)c(OC)c3)CC2)cc1	0	11	-2	-2	1	/	/
COc1ccc(CCNC(=O)CSc2nc(N)c(C#N)c(-c3cccs3)c2C#N)cc1OC	141*	0	26	-5	1	0	0%
COc1ccc(CCNC(=O)CCc2c(C)nc3c(-c4ccc(F)cc4)c(C)nn3c2C)cc1OC	-1	6	3	-3	0	/	/
CCCCOc1ccc(C(=O)NCC(=O)N2CC(C)CC(C)C2)cc1 (stereo unspecified)	40*	-3	-3	/	4	-7	5%
CCOc1ccc(C(=O)Nc2ccc(NC(=O)c3ccccc3)cc2)cc1Br	1	-25	-6	-6	-1	/	/
C#CCOCCOCCOCCNc1nc(N2CCN(C(=O)CCCCCCCCCCNC(=O)[C@H](CCCCN)n3cc(C[C@@H](C)CC)nn3)CC2)nc(N2CCN(C(=O)CCCCCCCCCCNC(=O)[C@H](CCCN=C(N)N)n3cc(C[C@@H](C)CC)nn3)CC2)n1	0	-12	-2	-8	2	/	/
Oc1ccc(Br)cc1/C=N/Nc1nc(N2CCCCC2)nc(N2CCOCC2)n1	2	-3	-1	-3	3	/	/
Cc1cc(C)c(OCC(=O)Nc2ccc(S(=O)(=O)N3CCOCC3)cc2)c(C)c1	1	-2	41*	-2	28	-9	1%
Cc1nn(CC(=O)Nc2ccc3c(c2)nc(CCN2CCCCC2)n3C)c(=O)c2ccccc12	0	4	5	1	3	/	/
CC1=C(C(=O)Nc2ccccc2)C(c2ccncc2)n2nc(SCc3ccccc3)nc2N1 (stereo unspecified)	0	-5	-1	-1	4	/	/
NC(=O)NCCCC(NC(=O)c1ccc(C#CC2(O)CCCCC2)cc1)C(=O)O (stereo unspecified)	0	-4	43*	-4	4	-4	-1%
